Structures can show the parent of a compound that is named as a salt.
Legend:
Experiment in all cases: Euclidean distance of Cell Painting phenotypic profile (signed KS, 77 features) to DMSO centroid (dimensionless distance); 5 or 10 uM (library dependent); higher = stronger phenotypic change vs DMSO (phenoactivity)
Details in all cases: 48 h
786-O = tested on: 786-O
Outline: (§1)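 Phenoactivity is computed as Euclidean distance to the median vehicle profile. The profiles, drawn from 77 Harmony features scored as signed Kolmogorov-Smirnov statistics versus same-plate vehicle wells, were corrected for plate position, correlation-weighted and replicate-averaged at the top dose. Stained cells were imaged confocally at 20X (9 fields/well) after 48 h with library compounds at 10 or 5 uM, 0.1% DMSO final, in five cancer lines and a healthy fibroblast line.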

A549 = tested on: A549
Outline: as §1

DU145 = tested on: DU145
Outline: as §1

FB = tested on: FB
Outline: as §1

HEPG2 = tested on: HEPG2
Outline: as §1

OVCAR4 = tested on: OVCAR4
Outline: as §1

SMILES	Euclidean distance (786-O)	Euclidean distance (A549)	Euclidean distance (DU145)	Euclidean distance (FB)	Euclidean distance (HEPG2)	Euclidean distance (OVCAR4)
COc1cc(Nc2ncc3c(n2)-c2ccc(Cl)cc2C(c2c(F)cccc2OC)=NC3)ccc1C(=O)O [Alisertib (MLN8237)]	2.85	3.22	2.99	3.08	2.23	2.8
CO/N=C1\C[C@]2(C[C@@H]3C[C@@H](C/C=C(\C)C[C@@H](C)/C=C/C=C4\CO[C@@H]5[C@H](O)C(C)=C[C@@H](C(=O)O3)[C@]45O)O2)O[C@H](/C(C)=C/C(C)C)[C@H]1C [Moxidectin]	3.17	2.11	2.44	1.21	0.757	1.63
CO/N=C(\C(=O)N[C@@H]1C(=O)N2C(C(=O)O)=C(COC(N)=O)CS[C@H]12)c1ccco1 [Cefuroxime sodium]	0.996	0.519	0.747	0.81	1.48	1.04
CC(C)N(CCCNC(=O)Nc1ccc(C(C)(C)C)cc1)C[C@H]1O[C@@H](n2ccc3c(N)ncnc32)[C@H](O)[C@@H]1O	1.04	0.769	0.92	1.18	0.5	0.755
CCOC(=O)c1c(N)sc2c1CCN(Cc1ccccc1)C2 [Tinoridine hydrochloride]	1.51	0.9	1.2	1.13	0.814	1.31
C[C@H](NC(=O)/C(C#N)=C/c1cccc(Br)n1)c1ccccc1	3.27	3.07	3.01	3.17	2.6	2.17
O=C1Nc2ccc(I)cc2/C1=C/c1cc(Br)c(O)c(Br)c1	1.58	0.975	0.984	1.02	0.668	1.3
O=C(O)/C=C/c1ccc(O)c(O)c1 [Caffeic Acid]	0.946	0.603	1.61	0.961	0.639	1.23
Cc1cc(C)c2c(c1)[C@@H](N(Cc1cc(C(F)(F)F)cc(C(F)(F)F)c1)c1nnn(C)n1)CCCN2C[C@H]1CC[C@H](C(=O)O)CC1	1.71	1.7	1.3	1.05	1.05	1.25
C[N+](C)(C)CC(=O)O [Betaine]	1.1	0.84	0.542	0.947	1.41	0.81
CC[C@H](C)C(=O)O[C@H]1C[C@H](O)C=C2C=C[C@H](C)[C@H](CC[C@@H](O)C[C@@H](O)CC(=O)O)[C@H]21 [Pravastatin sodium]	0.813	0.763	0.709	0.425	0.254	0.778
COc1ccc(-c2cc(=O)c3c(O)cc(O[C@@H]4O[C@H](CO[C@@H]5O[C@@H](C)[C@H](O)[C@@H](O)[C@H]5O)[C@@H](O)[C@H](O)[C@H]4O)cc3o2)cc1O [Diosmin]	0.665	0.621	1.01	0.778	0.671	0.702
CN(C)CCC(c1ccccc1)c1ccccn1 (configuration not stated) [Pheniramine Maleate]	0.54	1.02	0.777	0.632	0.694	1.34
CC(=O)c1cc([N+](=O)[O-])c(Sc2cccc(Cl)c2Cl)s1	0.465	0.706	0.528	0.668	0.869	1.26
CC(C)(C)c1cc(C(C)(C)C)c(NC(=O)c2c[nH]c3ccccc3c2=O)cc1O [Ivacaftor (VX-770)]	2.11	2.23	1.21	0.989	1.96	1.56
CC#CC(=O)N1CCC[C@H]1c1nc(-c2ccc(C(=O)Nc3ccccn3)cc2)c2c(N)nccn12 [Acalabrutinib (ACP-196)]	0.929	0.693	2.19	1.3	3.25	1.22
CC(C)C[C@H](NC(=O)[C@H]1O[C@@H]1C(=O)O)C(=O)NCCCCN=C(N)N	1.31	1.07	1.07	1.02	0.615	1.09
CC(C)(Sc1ccncc1-c1ccc(C#N)c2ccccc12)C(=O)O [Verinurad (RDEA3170)]	0.821	0.673	0.864	1.25	0.457	1.2
COc1ccc(CNc2nc(N3CCC[C@H]3CO)ncc2C(=O)NCc2ncccn2)cc1Cl [Avanafil]	1.22	0.789	1.12	0.94	0.764	1.44
CCC(=O)Oc1ccc2c(c1)CCC1C2CCC2(C)C(OC(=O)CC)CCC12 (stereo not drawn) [17-Beta-Estradiol-3.17-Dipropionate]	1.55	0.8	1.46	1.21	0.326	0.98
Cc1nc(Nc2ncc(C(=O)Nc3c(C)cccc3Cl)s2)cc(N2CCN(CCO)CC2)n1 [Dasatinib Monohydrate]	3.41	3.76	6.08	3.53	2.09	4.26
CC(C)(O)CNc1nc(Nc2ccnc(C(F)(F)F)c2)nc(-c2cccc(C(F)(F)F)n2)n1 [Enasidenib (AG-221)]	1.17	0.727	1.69	1.4	1.82	1
C[C@@](Cc1ccc(O)c(O)c1)(NN)C(=O)O [Carbidopa]	1.38	1.06	0.985	1.1	0.878	1.05
Nc1ccccc1NC(=O)c1ccc(CNC(=O)OCc2cccnc2)cc1 [Entinostat (MS-275)]	3.47	2.57	2.22	3.25	2.93	2.57

SMILES	Euclidean distance (786-O)	Euclidean distance (A549)	Euclidean distance (DU145)	Euclidean distance (FB)	Euclidean distance (HEPG2)	Euclidean distance (OVCAR4)
N#Cc1c(O)c2c(-c3ccc(-c4ccccc4O)cc3)csc2[nH]c1=O	1.12	1.26	0.976	0.818	0.746	1.78
C[C@@H]1C[C@H]2[C@@H]3CCC4=CC(=O)C=C[C@]4(C)[C@@]3(F)[C@@H](O)C[C@]2(C)[C@@]1(O)C(=O)COP(=O)(O)O [Dexamethasone Sodium Phosphate]	1.79	2.25	2.22	1.44	0.744	2.38
CCOC(=O)c1ccc(O)cc1 [Ethylparaben]	0.729	0.362	0.901	0.865	0.385	1.31
C/C=C1\[C@H]2C=C(C)C[C@]1(N)c1ccc(=O)[nH]c1C2 [(-)-Huperzine A (HupA)]	1.09	0.676	0.79	0.881	0.528	1.07
CNC(=O)c1ccc(N2C(=S)N(c3ccc(C#N)c(C(F)(F)F)c3)C(=O)C2(C)C)cc1F [Enzalutamide (MDV3100)]	0.957	1.37	1.2	1.38	0.965	1.18
c1cn2cc(-c3ccc4cn[nH]c4c3)nc(Nc3ccc(N4CCOCC4)cc3)c2n1 [Entospletinib (GS-9973)]	2.51	2.15	2.1	0.923	0.994	1.42
NS(=O)(=O)c1cc2c(cc1Cl)N=C(CSCc1ccccc1)NS2(=O)=O [Benzthiazide]	1.33	1.17	1.06	1.18	1.62	1.62
O=C(Nc1ccc([N+](=O)[O-])cc1Cl)c1cc(Cl)ccc1O [Niclosamide]	2.27	2.95	2.1	3.12	0.819	2.45
Clc1ccc(C(Cn2ccnc2)OCc2ccsc2Cl)c(Cl)c1 (configuration not stated) [Tioconazole]	1.07	0.786	2.41	1.25	1.14	1.44
C[N+](C)(C)CCO.[Cl-] [Choline Chloride]	0.795	0.549	0.73	0.801	0.682	1.46
CCCOc1ccc2c(c1)CC[C@@H]1[C@@H]2CC[C@]2(C)[C@@H](OC)CC[C@@H]12 [Promestriene]	1.13	0.797	0.94	1.24	0.764	1.01
Cc1cn([C@H]2O[C@@H](CO)[C@H](O)[C@H]2F)c(=O)[nH]c1=O [Clevudine]	1.08	0.649	1.79	0.837	0.504	1.03
CN[C@@H]1[C@@H](O)[C@@H](O[C@@H]2[C@@H](O)[C@H](O[C@H]3OC(CN)=CC[C@H]3N)[C@@H](N)C[C@H]2N)OC[C@]1(C)O [Sisomicin sulfate]	1.2	1.53	0.985	0.996	0.672	1.05
COc1cccc2c1C(=O)c1c(O)c3c(c(O)c1C2=O)C[C@@](O)(C(=O)CO)C[C@@H]3O[C@H]1C[C@H](N)[C@@H](O)[C@H](C)O1 [Epirubicin HCl]	3.54	4.33	3.92	5.12	4.78	4.83
O=C1CN(/N=C/c2ccc([N+](=O)[O-])o2)C(=O)N1 [Nitrofurantoin]	1.11	0.86	1.02	0.744	0.699	0.831
Cc1c(O)cccc1C(=O)N[C@@H](CSc1ccccc1)[C@H](O)CN1C[C@H]2CCCC[C@H]2C[C@H]1C(=O)NC(C)(C)C [Nelfinavir Mesylate]	1.88	2.45	1.22	1.59	1.01	1.16
NC(CO)C(=O)NNCc1ccc(O)c(O)c1O (configuration not stated) [Benserazide HCl]	1.18	0.748	0.938	0.967	0.666	1.39
O=C(O)c1ccc2c(c1)nc(Nc1cccc(Cl)c1)c1ccncc12 [CX-4945 (Silmitasertib)]	1.47	1.44	2.54	1.55	1.4	1.25
Cn1ncnc1[C@H]1c2n[nH]c(=O)c3cc(F)cc(c23)N[C@@H]1c1ccc(F)cc1	1.03	1.17	0.939	1.27	1.56	0.901
Cc1cccc(C)c1NC(=O)c1cc(S(N)(=O)=O)c(Cl)cc1O [Xipamide]	1.51	0.665	0.648	1.08	0.576	1.08
COc1nc(N)nc2c1ncn2[C@@H]1O[C@H](CO)[C@@H](O)[C@@H]1O [Nelarabine]	1.28	1.4	0.995	2.02	0.531	1.1
O=C(NCC(O)CO)c1c(I)c(C(=O)NCC(O)CO)c(I)c(N(CCO)C(=O)CO)c1I (configuration not stated) [Ioversol]	0.684	0.636	0.983	0.679	0.876	1.14
CCN(CC)C(=O)/C(C#N)=C/c1cc(O)c(O)c([N+](=O)[O-])c1 [Entacapone]	0.439	0.512	0.513	1.1	0.422	0.77
